This is part of a sample that, as a whole, favours compounds with a hit. Of some 83,000 tested, about 20% had one in any assay.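 Interpretation: 100, growth as untreated; towards 0, rising growth inhibition; 0, no net growth; 0 to -100, cell death. Compounds scoring below 10 were considered active.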 Calls of active or inactive are those of the source.
system: OVCAR-8 ovarian; assay: NCI-60 one-dose screen, 48 h (100 = growth as untreated, 0 = no growth, -100 = all killed); conditions: 10 µM unless noted
Description: Growth inhibition of the OVCAR-8 human tumor cell line is measured as a screen for anti-cancer activity. Cells are grown in 96 well plates and exposed to the test compound for 48 hours. Compounds are tested at a single concentration, which is 10^-5 M for most compounds. The reported endpoint is percent growth (GI% or GIPRCNT), where numbers from 0 - 100% represent growth inhibition, and numbers from -100% - 0 represent cell death. For example, a value of 40 represents 60% growth inhibition. A value of 0 means no net growth occurred over the course of the experiment. A value of -40 indicates 40% of cells at the beginning of the experiment died by the end of the experiment. A value of -100 means all cells are dead at the end of the experiment.
NCI-60 Human Tumor Cell Lines Screen was performed using the standard one-dose NCI protocol, which is described in more detail at https://dtp.cancer.gov/discovery_development/nci-60/default.htm.
Compounds with GIPRCNT values below 10 were considered active. Activity score was based on GIPRCNT using the following formula: […]
Score is 0 for GIPRCNT values of 100 or above, 50 for GIPRCNT values of 0, and 100 for GIPRCNT values of -100.

Structure (SMILES) | growth
COc1cc(C2C=C(c3ccc(C)cc3)Nc3nc(SC)[nH]c(=O)c32)ccc1Oc1ccnc2cc(Cl)ccc12 (stereo not given) | 83.4% (inactive)
COc1ccc2nccc(/C=C/c3ccnc4ccc(OC)cc34)c2c1 | 68.9% (inactive)
Cc1c(C(N)=O)sc2nc(SCC(=O)Nc3ccc(Cl)cc3)n(-c3ccccc3)c(=O)c12 | 118% (inactive)
COc1cc(/C=C/C(=O)c2c(-c3ccc(F)cc3)nc3sc(C)nn23)cc(OC)c1OC | 9.66% (active)
CC[C@H](C)C(=O)O[C@H]1C[C@@H](C)C=C2C=C[C@H](C)[C@H](CC[C@@H]3C[C@@H](O)CC(=O)O3)[C@H]21 | 61.9% (inactive)
O=C1CC(=O)N(c2ccccc2)O1 | 103% (inactive)
CCOC(=O)C1=C(COCCN)NC(C)=C(C(=O)OC)C1c1ccccc1Cl (stereo not given) | 82% (inactive)
Cc1cc2c(C#N)n3c(c2cc1C)C(=O)C(c1ccccc1)Oc1ccccc1-3 (stereo not given) | 23.6% (inactive)
O=C(CCc1nnc(SCc2ccccc2)s1)c1nc2ccccc2[nH]1 | 98.7% (inactive)
c1cnc2ccc3ncccc3c2c1 | 95.4% (inactive)
COc1cc(/C=C/c2nnc(-c3cc(-c4ccccc4)n[nH]3)o2)cc(OC)c1OC | 80.8% (inactive)
CCOC(=O)c1c(C)nc(C)c(C(=O)OCC)c1-c1cccnc1 | 112% (inactive)
O=C(Cn1ccnc1)NC(c1ccccc1)c1ccccc1 | 102% (inactive)
CC(C)c1nc(N(C)S(C)(=O)=O)nc(-c2ccc(F)cc2)c1/C=C/[C@@H](O)C[C@@H](O)CC(=O)O | 90.5% (inactive)
COc1ccc(COC(C)=O)cc1 | 106% (inactive)
CCC(CCC(C)C1CCC2C3CC=C4CC(O)CCC4(C)C3CCC12C)C(C)C (stereo not given) (tested in a mixture with another compound) | 89.9% (inactive)
O=C(OCCBr)c1ccc(Cl)c([N+](=O)[O-])c1 | 102% (inactive)
O=C1CCCN1C1CCN(Cc2cc3ccccc3[nH]c2=O)c2ccccc21 (stereo not given) | 101% (inactive)
Cc1cc(CC(=O)O)n(C)c1C(=O)c1ccc(Cl)cc1 | 97.7% (inactive)
CN(C)c1ccc2c(c1)/C(=N/O)c1ccccc1-2 | 97.6% (inactive)

Structure (SMILES) | growth
COC(=O)CCC1=C(C)/C(=C/c2[nH]c(-c3ccc[nH]3)cc2OC)N=C1C | 10% (inactive)
COc1cccc(CCC2C(=O)CCCC2=O)c1 | 116% (inactive)
Nc1c2ccccc2nc2ccccc12 (tested in a mixture with another compound) | 4.39% (active)
CN1CCCC1c1cccnc1 (stereo not given) | 111% (inactive)
O=C(CSc1nc2c(n1Nc1ccccc1)-c1ccccc1SC2)Nc1nc(-c2ccc(Cl)cc2)cs1 | 57.3% (inactive)
CCN(CC)c1ccc(CN(CC(=O)c2ccc(Cl)c(Cl)c2)Cc2ccccc2)cc1 | 100% (inactive)
COc1ccc(-c2nn(-c3ccccc3)cc2/C=C2\SC(=S)N(CCc3ccc(O)cc3)C2=O)cc1 | 86.5% (inactive)
CCCCCCCCCCCCNc1ncnc2[nH]ncc12 | 77.3% (inactive)
COc1cc(/C=C/C(=O)Nc2ccc3c(c2)/C(=C\c2cccn2C)C(=O)N3)cc(OC)c1OC | 37% (inactive)
COc1cc2c(c(OC)c1OC)-c1ccc(NN(C(=O)c3ccccc3)C(=O)c3ccccc3)c(=O)cc1[C@@H](NC(C)=O)CC2 (tested in a mixture with another compound) | 47.1% (inactive)
CCn1c2ccccc2c2ccc(C(C)=O)cc21 | 104% (inactive)
O=C(c1ccccc1)c1ccccc1Cl | 108% (inactive)
Cc1cc(N2CCOCC2)nc(N2CCOCC2)n1 | 104% (inactive)
N#CCCCCCn1c2ccccc2c2c3c(c4c5ccccc5[nH]c4c21)C(=O)N(O)C3=O | 7.06% (active)
CC1(C)OC(=O)C(=Cc2ccccc2Br)C(=O)O1 | 99.4% (inactive)
Nc1ccc(C2=NN(c3ccccc3)C(c3ccc(Cl)cc3)C2)cc1 (stereo not given) | 81.8% (inactive)
Clc1ccccc1[C@@H]1C[C@@H]2Cc3cc(Br)c4ccccc4c3N1O2 | 61.1% (inactive)
COc1ccc2c(c1)C(=O)c1c-2c(=O)n(CCCCCCC(=O)NO)c2ccccc12 | 7.33% (active)
Nc1nc2ncc(CCNc3ccc(C(=O)NC(CCC(=O)O)C(=O)O)cc3)nc2c(=O)[nH]1 (stereo not given) | 108% (inactive)
COc1ccc(-c2c(-c3cc(OC)c(OC)c(OC)c3)noc2N)cc1 | 24.9% (inactive)
